From PubChem BioAssay (EPA / NIEHS)
Several values for one entry are separate records, joined by “and”; a condition that tells them apart may be missing. Equal entries are not always repeated. Where a structure was tested more than once in an assay, its records may differ in their call. Activity calls are given as the source filed them. The calls were made as follows: active = hit-call score of the fitted dose curve at least 0.9, where 1 is the maximum; inactive = score below 0.9.

Experiments:
[1] = ATG_GLI_CIS: Attagene CIS-FACTORIAL HepG2 Assay for human Zinc Finger Protein GLI1 (AID 2282945); conditions: HepG2, Attagene cis-factorial reporter mRNA, GLI element; actives raise or lower the signal
Summary of the method: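 HepG2 cells transiently transfected with cis-promoter multiplexed reporter units report endogenous transcription factor activity. After 24 h chemical exposure, reporter mRNA was quantified by RT-PCR, 6-FAM labelling, HpaI digestion and capillary electrophoresis, with bidirectional fitting against DMSO.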

[2] = target: Bile acid receptor (Homo sapiens) (UniProt Q96RI1); assay: ATG_IR1_CIS: Attagene CIS-FACTORIAL HepG2 Assay for human Nuclear Receptor Subfamily 1 Group H Member 4 (NR1H4), IR1 submotif (AID 2282946); conditions: IR1 reporter transcription, actives raise or lower the signal
Sequence of Bile acid receptor (Homo sapiens) (Q96RI1 whole entry, looked up): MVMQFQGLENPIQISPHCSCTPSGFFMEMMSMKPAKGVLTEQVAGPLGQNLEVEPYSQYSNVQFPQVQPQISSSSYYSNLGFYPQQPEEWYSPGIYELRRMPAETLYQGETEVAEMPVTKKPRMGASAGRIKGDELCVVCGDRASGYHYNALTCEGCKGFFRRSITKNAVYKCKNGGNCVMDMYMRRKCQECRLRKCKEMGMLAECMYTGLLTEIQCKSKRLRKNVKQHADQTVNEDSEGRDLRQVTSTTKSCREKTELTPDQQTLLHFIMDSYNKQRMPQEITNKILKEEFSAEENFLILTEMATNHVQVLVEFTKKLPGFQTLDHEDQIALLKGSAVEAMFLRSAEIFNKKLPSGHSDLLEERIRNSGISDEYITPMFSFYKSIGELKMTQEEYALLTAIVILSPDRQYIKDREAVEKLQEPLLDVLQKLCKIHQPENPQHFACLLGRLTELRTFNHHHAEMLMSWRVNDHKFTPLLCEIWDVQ
Summary of the method: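 Transient MRTU transfection, HepG2; 24 h dosing; RNA → RT-PCR → 6-FAM primer extension → HpaI digest → capillary electrophoresis fluorescence. Gain/loss of signal fitted relative to DMSO.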

[3] = ATG_GRE_CIS: Attagene CIS-FACTORIAL HepG2 Assay for human Glucocorticoid Response Elements (GRE) (AID 2282947); conditions: HepG2 GRE cis-reporter, Attagene multiplex mRNA; actives raise or lower the signal
Summary of the method: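 Following 24 h chemical exposure of transiently transfected HepG2 cells, total RNA was reverse-transcribed and reporter cDNA amplified, fluorescently labelled and sized by capillary electrophoresis. Signal gain or loss was fitted relative to DMSO vehicle.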

[4] = ATG_ISRE_CIS: Attagene CIS-FACTORIAL HepG2 Assay for human Interferon Regulatory Factor 1 (IRF1) binding to an Interferon-Stimulated Response Element (ISRE) (AID 2282948); conditions: HepG2 ISRE cis-reporter (Attagene), mRNA transcription readout; actives raise or lower the signal
Summary of the method: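 HepG2 cells transiently transfected with multiplexed cis-promoter reporter units; after 24 h compound exposure, reporter mRNA quantified by RT-PCR, FAM labelling, HpaI digestion and capillary electrophoresis. Bidirectional fit versus DMSO baseline.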

[5] = ATG_M_32_CIS: Attagene CIS-FACTORIAL HepG2 Assay for M32 Transcription Factor (Internal Marker) (AID 2282949); conditions: HepG2 Attagene cis-factorial M32 reporter, mRNA; actives raise or lower the signal;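 also: background control marker of the multiplexed CIS panel rather than a real target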
Summary of the method: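 Fluorescent capillary electrophoresis peaks of HpaI-digested, FAM-labelled RT-PCR reporter products give the signal. Source: transiently transfected human liver HepG2 cells, 24 h after chemical dosing; bidirectional fitting against DMSO.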

[6] = ATG_M_06_CIS: Attagene CIS-FACTORIAL HepG2 Assay for M06 Transcription Factor (Internal Marker) (AID 2282950); conditions: HepG2 Attagene CIS-FACTORIAL M06 internal marker reporter; actives raise or lower the signal
Summary of the method: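 Measured 24 h post-dosing in transiently transfected HepG2 cells, this internal-marker endpoint reports reporter mRNA via RT-PCR with fluorescent primer extension and capillary electrophoresis. DMSO served as negative control and baseline for bidirectional fitting.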

[7] = target: Hypoxia-inducible factor 1-alpha (Homo sapiens) (UniProt Q16665); assay: ATG_HIF1a_CIS: Attagene CIS-FACTORIAL HepG2 Assay for human Hypoxia Inducible Factor 1 (HIF1A) (AID 2282951); conditions: HepG2 Attagene cis-factorial HIF1a reporter transcription; actives raise or lower the signal
Sequence of Hypoxia-inducible factor 1-alpha (Homo sapiens) (Q16665 whole entry, looked up): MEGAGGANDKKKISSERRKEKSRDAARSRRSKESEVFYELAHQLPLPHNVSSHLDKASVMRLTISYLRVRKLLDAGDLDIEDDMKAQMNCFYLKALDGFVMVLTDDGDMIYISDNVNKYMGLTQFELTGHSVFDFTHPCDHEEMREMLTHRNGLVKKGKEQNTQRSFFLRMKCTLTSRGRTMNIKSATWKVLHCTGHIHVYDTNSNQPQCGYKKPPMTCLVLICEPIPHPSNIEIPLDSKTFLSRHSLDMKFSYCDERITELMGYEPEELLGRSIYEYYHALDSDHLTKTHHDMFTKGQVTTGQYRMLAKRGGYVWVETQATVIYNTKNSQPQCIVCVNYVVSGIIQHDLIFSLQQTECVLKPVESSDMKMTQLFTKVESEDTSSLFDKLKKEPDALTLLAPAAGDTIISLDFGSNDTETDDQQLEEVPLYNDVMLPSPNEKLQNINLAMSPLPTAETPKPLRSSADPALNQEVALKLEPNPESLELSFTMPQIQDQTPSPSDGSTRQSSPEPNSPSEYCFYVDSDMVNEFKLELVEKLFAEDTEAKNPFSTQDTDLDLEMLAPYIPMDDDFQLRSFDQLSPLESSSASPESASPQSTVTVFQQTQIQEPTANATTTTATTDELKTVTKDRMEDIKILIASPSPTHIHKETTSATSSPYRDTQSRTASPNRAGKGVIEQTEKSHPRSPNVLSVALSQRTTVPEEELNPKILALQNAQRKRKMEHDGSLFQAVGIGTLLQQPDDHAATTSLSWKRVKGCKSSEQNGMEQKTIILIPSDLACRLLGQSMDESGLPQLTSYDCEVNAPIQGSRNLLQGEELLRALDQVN
Summary of the method: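 Dosed 24 h, transfected HepG2 cells yielded total RNA whose reporter transcripts were RT-PCR-amplified and sized by capillary electrophoresis using fluorescent labelling; DMSO defined baseline, with gain and loss of signal both fitted.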

[8] = target: Hepatocyte nuclear factor 6 (Homo sapiens) (UniProt Q9UBC0); assay: ATG_HNF6_CIS: Attagene CIS-FACTORIAL HepG2 Assay for human Hepatocyte Nuclear Factor 6 (HNF6) (AID 2282952); conditions: HepG2 Attagene cis-factorial HNF6 reporter transcription; actives raise or lower the signal
Sequence of Hepatocyte nuclear factor 6 (Homo sapiens) (Q9UBC0 whole entry, looked up): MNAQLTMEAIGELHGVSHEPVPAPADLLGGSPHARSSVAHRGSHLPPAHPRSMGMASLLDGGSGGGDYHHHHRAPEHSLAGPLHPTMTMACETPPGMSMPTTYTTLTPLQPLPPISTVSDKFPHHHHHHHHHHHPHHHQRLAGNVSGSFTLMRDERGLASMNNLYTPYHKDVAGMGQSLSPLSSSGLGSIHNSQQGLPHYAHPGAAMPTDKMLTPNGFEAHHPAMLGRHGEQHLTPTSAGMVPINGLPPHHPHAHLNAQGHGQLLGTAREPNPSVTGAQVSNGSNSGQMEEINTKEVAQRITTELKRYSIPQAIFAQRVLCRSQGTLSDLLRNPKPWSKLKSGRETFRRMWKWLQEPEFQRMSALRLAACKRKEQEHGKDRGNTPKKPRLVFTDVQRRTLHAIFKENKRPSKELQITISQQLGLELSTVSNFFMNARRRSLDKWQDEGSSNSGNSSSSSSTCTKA
Summary of the method: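 Multiplexed mRNA reporter assay in transfected HepG2; 24 h dosing; RT-PCR plus capillary electrophoresis fluorescence; DMSO-referenced bidirectional curve fitting.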

[9] = target: Heat shock factor protein 1 (Homo sapiens) (UniProt Q00613); assay: ATG_HSE_CIS: Attagene CIS-FACTORIAL HepG2 Assay for human Heat Shock Transcription Factor 1 (HSE) (AID 2282953); conditions: HepG2 HSE cis-reporter, Attagene RNA transcription; actives raise or lower the signal
Sequence of Heat shock factor protein 1 (Homo sapiens) (Q00613 whole entry, looked up): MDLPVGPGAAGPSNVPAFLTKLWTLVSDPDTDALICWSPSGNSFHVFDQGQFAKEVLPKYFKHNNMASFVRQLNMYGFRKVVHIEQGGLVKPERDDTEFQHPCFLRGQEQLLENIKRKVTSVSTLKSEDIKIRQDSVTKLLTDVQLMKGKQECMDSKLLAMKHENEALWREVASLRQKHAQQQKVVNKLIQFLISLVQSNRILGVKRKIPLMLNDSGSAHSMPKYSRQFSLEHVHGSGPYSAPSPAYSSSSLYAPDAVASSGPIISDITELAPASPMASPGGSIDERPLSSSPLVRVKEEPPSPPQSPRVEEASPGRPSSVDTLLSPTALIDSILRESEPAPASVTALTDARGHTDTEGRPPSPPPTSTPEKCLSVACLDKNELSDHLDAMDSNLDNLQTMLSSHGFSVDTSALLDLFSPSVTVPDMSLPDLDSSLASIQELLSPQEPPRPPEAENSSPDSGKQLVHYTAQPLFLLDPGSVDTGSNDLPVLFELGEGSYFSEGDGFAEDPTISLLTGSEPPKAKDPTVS
Summary of the method: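 Reporter mRNA induction in HepG2 is measured 24 h after dosing, using transiently transfected multiplexed cis-regulated reporter units. Signal comes from capillary electrophoresis of labelled RT-PCR products, with DMSO as negative control.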

[10] = ATG_MRE_CIS: Attagene CIS-FACTORIAL HepG2 Assay for human Metal Responsive Element (MRE) (AID 2282954); conditions: HepG2 MRE cis-reporter transcription, Attagene multiplex; actives raise or lower the signal
Summary of the method: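 Step one: transfect HepG2 with cis-regulated reporter units. Step two: dose 24 h. Step three: isolate RNA, RT-PCR, 6-FAM label, HpaI digest, capillary electrophoresis. Fit bidirectionally to DMSO.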

[11] = ATG_PBREM_CIS: Attagene CIS-FACTORIAL HepG2 Assay for human Phenobarbital-responsive Enhancer Module (PBREM) (AID 2282955); conditions: HepG2 PBREM cis-reporter, Attagene multiplexed transcription; actives raise or lower the signal
Summary of the method: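 Transfected liver-derived HepG2 cells exposed 24 h; PBREM reporter transcript quantified via RT-PCR and capillary electrophoresis, with activity in either direction referenced to DMSO.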

[12] = target: Paired box protein Pax-6 (Homo sapiens) (UniProt P26367); assay: ATG_Pax6_CIS: Attagene CIS-FACTORIAL HepG2 Assay for human Paired Box 6 (PAX6) (AID 2282956); conditions: HepG2 CIS-FACTORIAL PAX6 reporter transcription, RNA readout; actives raise or lower the signal
Sequence of Paired box protein Pax-6 (Homo sapiens) (P26367 whole entry, looked up): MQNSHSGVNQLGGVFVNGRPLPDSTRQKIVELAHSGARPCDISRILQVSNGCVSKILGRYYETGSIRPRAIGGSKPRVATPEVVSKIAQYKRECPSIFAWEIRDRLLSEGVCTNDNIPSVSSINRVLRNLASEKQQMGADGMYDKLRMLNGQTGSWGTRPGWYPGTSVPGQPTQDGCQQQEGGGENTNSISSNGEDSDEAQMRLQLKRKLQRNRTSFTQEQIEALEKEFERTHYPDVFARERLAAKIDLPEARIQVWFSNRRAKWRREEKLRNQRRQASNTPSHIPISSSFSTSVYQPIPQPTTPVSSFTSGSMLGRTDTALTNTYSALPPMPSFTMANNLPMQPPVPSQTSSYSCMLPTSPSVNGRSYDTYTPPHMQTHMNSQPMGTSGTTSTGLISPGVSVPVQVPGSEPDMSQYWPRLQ
Summary of the method: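 HepG2 cells transiently transfected with multiplexed cis-promoter reporter units (endogenous TF activity) were dosed for 24 h. Reporter mRNA was quantified by RT-PCR, 6-FAM labeling, HpaI digestion and capillary electrophoresis; bidirectional fitting versus DMSO baseline.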

[13] = ATG_PXRE_CIS: Attagene CIS-FACTORIAL HepG2 Assay for human Pregnane X Receptor Element (PXRE) (AID 2282957); conditions: HepG2 Attagene CIS-FACTORIAL PXRE reporter, mRNA; actives raise or lower the signal
Summary of the method: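 Cells: HepG2, transiently transfected reporter units under cis promoter control. Exposure: 24 h. Detection: reporter mRNA via RT-PCR/CE fluorescence; bidirectional fitting, DMSO-referenced.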

[14] = ATG_PPRE_CIS: Attagene CIS-FACTORIAL HepG2 Assay for human Peroxisome Proliferator-activated Response Element (PPRE) (AID 2282958); conditions: HepG2 PPRE cis-element reporter, Attagene transcription factor profiling; actives raise or lower the signal
Summary of the method: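 Measured endpoint: PPRE-controlled reporter mRNA, detected by RT-PCR and capillary electrophoresis fluorescence, from transiently transfected HepG2 cells 24 h after dosing. Curves fitted in both directions using DMSO baseline.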

[15] = ATG_RORE_CIS: Attagene CIS-FACTORIAL HepG2 Assay for human RAR-related Orphan Receptor Element (RORE) (AID 2282959); conditions: HepG2 Attagene cis-factorial RORE reporter, mRNA; actives raise or lower the signal
Summary of the method: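 Transiently transfected HepG2 reporter cells were treated 24 h. Reporter transcripts were detected by RT-PCR and capillary electrophoresis, with bidirectional fitting against DMSO.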

[16] = ATG_Sox_CIS: Attagene CIS-FACTORIAL HepG2 Assay for human SRY-box transcription factor (SOX) (AID 2282960); conditions: HepG2 Attagene cis-factorial SOX reporter, mRNA; actives raise or lower the signal
Summary of the method: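 Gain- or loss-of-signal endpoint, fitted bidirectionally with DMSO as negative control. Based on reporter mRNA from transfected HepG2 cells harvested 24 h post-treatment and quantified via RT-PCR and capillary electrophoresis.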

[17] = target: Transcription factor Sp1 (Homo sapiens) (UniProt P08047); assay: ATG_Sp1_CIS: Attagene CIS-FACTORIAL HepG2 Assay for human Specificity Protein 1 (Sp1) (AID 2282961); conditions: HepG2 Sp1 cis-reporter transcription, actives raise or lower the signal
Sequence of Transcription factor Sp1 (Homo sapiens) (P08047 whole entry, looked up, the tested form may be a part): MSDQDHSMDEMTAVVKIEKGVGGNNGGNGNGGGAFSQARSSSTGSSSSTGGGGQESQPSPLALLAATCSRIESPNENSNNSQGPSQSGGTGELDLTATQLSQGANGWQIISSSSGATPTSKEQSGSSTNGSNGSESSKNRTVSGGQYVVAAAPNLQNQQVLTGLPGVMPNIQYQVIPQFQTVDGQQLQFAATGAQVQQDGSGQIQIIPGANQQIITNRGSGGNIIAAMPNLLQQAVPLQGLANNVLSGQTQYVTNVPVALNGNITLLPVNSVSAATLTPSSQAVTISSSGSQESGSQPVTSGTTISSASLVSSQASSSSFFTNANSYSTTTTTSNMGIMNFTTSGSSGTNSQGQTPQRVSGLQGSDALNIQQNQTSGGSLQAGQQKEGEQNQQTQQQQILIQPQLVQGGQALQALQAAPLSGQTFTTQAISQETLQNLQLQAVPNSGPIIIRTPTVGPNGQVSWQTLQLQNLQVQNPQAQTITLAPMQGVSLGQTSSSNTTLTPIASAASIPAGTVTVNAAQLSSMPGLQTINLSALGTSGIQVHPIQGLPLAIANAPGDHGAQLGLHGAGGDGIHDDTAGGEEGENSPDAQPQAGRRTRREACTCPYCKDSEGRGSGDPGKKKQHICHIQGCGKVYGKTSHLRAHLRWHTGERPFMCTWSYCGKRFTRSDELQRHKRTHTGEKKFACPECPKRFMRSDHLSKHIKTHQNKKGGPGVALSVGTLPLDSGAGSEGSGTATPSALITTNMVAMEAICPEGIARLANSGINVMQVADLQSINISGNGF
Summary of the method: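 Endpoint reflects endogenous Sp1 transcriptional activity, not an exogenous fusion protein: HepG2 cells with transfected cis-regulated reporters, 24 h dosing, RT-PCR/capillary electrophoresis mRNA read-out, DMSO-normalised bidirectional fit.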

[18] = ATG_SREBP_CIS: Attagene CIS-FACTORIAL HepG2 Assay for human Sterol Regulatory Element Binding (SREBP) (AID 2282962); conditions: HepG2 Attagene cis-factorial SREBP reporter, mRNA; actives raise or lower the signal
Summary of the method: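 HepG2 cells transiently transfected with multiplexed cis-element reporter units report endogenous transcription factor activity. After 24 h of chemical exposure, reporter mRNA was quantified by RT-PCR, 6-FAM labelling, HpaI digestion and capillary electrophoresis; bidirectional fits used DMSO as baseline.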

[19] = target: Signal transducer and activator of transcription 3 (Homo sapiens) (UniProt P40763); assay: ATG_STAT3_CIS: Attagene CIS-FACTORIAL HepG2 Assay for human Signal Transducer and Activator of Transcription 3 (STAT3) (AID 2282963); conditions: HepG2, Attagene cis-factorial STAT3 reporter transcription; actives raise or lower the signal
Sequence of Signal transducer and activator of transcription 3 (Homo sapiens) (P40763 whole entry, looked up): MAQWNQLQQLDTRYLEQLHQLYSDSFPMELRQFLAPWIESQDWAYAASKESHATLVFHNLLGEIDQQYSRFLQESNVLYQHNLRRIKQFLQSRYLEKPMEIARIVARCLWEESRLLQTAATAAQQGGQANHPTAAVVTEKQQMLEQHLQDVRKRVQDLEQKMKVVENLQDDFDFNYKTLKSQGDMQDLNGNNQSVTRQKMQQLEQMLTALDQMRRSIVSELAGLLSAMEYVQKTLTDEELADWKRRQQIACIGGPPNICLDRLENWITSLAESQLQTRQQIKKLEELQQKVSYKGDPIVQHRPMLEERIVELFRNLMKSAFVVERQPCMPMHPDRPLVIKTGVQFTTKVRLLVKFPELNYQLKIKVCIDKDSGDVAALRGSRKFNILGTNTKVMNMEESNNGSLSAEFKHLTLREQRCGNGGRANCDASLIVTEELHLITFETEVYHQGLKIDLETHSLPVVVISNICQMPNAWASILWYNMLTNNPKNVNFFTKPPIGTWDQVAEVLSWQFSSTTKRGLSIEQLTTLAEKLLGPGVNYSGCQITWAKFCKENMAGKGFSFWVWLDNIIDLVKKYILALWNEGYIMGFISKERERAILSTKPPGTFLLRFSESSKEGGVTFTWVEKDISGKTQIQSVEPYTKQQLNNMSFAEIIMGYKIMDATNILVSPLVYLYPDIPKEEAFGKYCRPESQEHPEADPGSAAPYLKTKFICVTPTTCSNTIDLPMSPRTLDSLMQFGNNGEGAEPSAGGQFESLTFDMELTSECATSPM
Summary of the method: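 Transcript-level reporter assay. HepG2 transient MRTU transfection, 24 h exposure, fluorescence detection after RT-PCR and CE; DMSO baseline.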

[20] = ATG_TA_CIS: Attagene CIS-FACTORIAL HepG2 Assay for human TA Basal Promoter (AID 2282964); conditions: HepG2 Attagene CIS-factorial TA basal promoter reporter; actives raise or lower the signal
Summary of the method: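 Cis-factorial format in HepG2: reporters report endogenous factors, not chimeric Gal4 fusions. After 24 h treatment, reporter transcripts were measured by RT-PCR-capillary electrophoresis fluorescence, analysed bidirectionally versus DMSO.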

Measured: AC50

FC(F)(I)C(F)(F)C(F)(F)C(F)(F)I
inactive: [1] | [2] | [3] | [4] | [5] | [6] | [7] | [8] | [9] | [10] | [11] | [12] | [13] | [14] | [15] | [16] | [17] | [18] | [19] | [20]

FC(F)(F)C(F)(F)C(F)(F)C(F)(F)C(F)(F)C(F)(F)C(F)(F)C(F)(F)CCS
inactive: [1] | [2] | [3] | [4] | [5] | [6] | [7] | [8] | [9] | [10] | [11] | [12] | [13] | [14] | [15] | [16] | [17] | [18] | [19] | [20]

Cc1cccc(N(C)C)c1
inactive: [1] | [2] | [3] | [4] | [5] | [6] | [7] | [8] | [9] | [10] | [11] | [12] | [13] | [14] | [15] | [16] | [17] | [18] | [20]

Oc1ccc(Nc2ccccc2)cc1
active: [9] 168 µM | [10] 61.1 µM | [13] 21.9 µM | [15] 74.6 µM | [20] 58.1 µM
inactive: [1] | [2] | [3] | [4] | [5] | [6] | [7] | [8] | [11] | [12] | [14] | [16] | [17] | [18]

FC(F)(F)C(F)(F)CNCC(F)(F)C(F)(F)F
inactive: [1] | [2] | [3] | [4] | [5] | [6] | [7] | [8] | [9] | [10] | [11] | [12] | [13] | [14] | [15] | [16] | [17] | [18] | [20]

O=C(CC(=O)C(F)(F)C(F)(F)F)C(F)(F)F
inactive: [1] | [2] | [3] | [4] | [5] | [6] | [7] | [8] | [9] | [10] | [11] | [12] | [13] | [15] | [16] | [17] | [18] | [19] | [20]
active: [2] 106 µM | [13] 76.4 µM | [14] 51.2 µM and 64 µM

CCO[Si](CCC(F)(F)C(F)(F)C(F)(F)C(F)(F)C(F)(F)C(F)(F)F)(OCC)OCC
inactive: [1] | [2] | [3] | [4] | [5] | [6] | [7] | [8] | [9] | [10] | [11] | [12] | [13] | [14] | [15] | [16] | [17] | [18] | [19] | [20]

c1ccc(B(c2ccccc2)c2ccccc2)cc1
inactive: [1] | [2] | [3] | [4] | [5] | [6] | [8] | [9] | [11] | [12] | [14] | [16] | [17] | [18] | [20]
active: [7] 58.4 µM | [10] 51.6 µM | [13] 5.22 µM | [15] 71.5 µM

CO[Si](OC)(c1ccccc1)c1ccccc1
active: [13] 18.1 µM
inactive: [1] | [2] | [3] | [4] | [5] | [6] | [7] | [8] | [9] | [10] | [11] | [12] | [14] | [15] | [16] | [17] | [18] | [19] | [20]
